Tau fibril FP = blocks human tau fibril formation measured by polarization; Potency, µM (top dose mostly 57.7 µM), for the others: at the top dose activity, negative = inhibition, hits mostly inhibitors; 280,000 tested, 0.39% active; AID 1468; K18 P301L tau heparin fibrillization, Alexa594 FP, 6 h; note: nearly all actives have a fitted effect of over 55% in size
Target sequence (P10636 561-689 P618L limits assumed): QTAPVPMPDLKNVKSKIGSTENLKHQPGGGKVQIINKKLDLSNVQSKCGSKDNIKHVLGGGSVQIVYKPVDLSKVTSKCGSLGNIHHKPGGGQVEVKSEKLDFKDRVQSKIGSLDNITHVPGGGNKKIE
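Recombinant K18 P301L […], labeled with Alexa 594 at 0.24 uM over 15 uM unlabeled; heparin inducer 20 uM final; 37 C, 6 hr; FP endpoint.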
TR SRC2 fluor cs = Texas Red fluorescence interference in TRb-SRC2 counter-screen | 280,000 tested, 0.29% active | Potency, µM (top dose mostly 106 µM), for inactives: at the top dose fluorescence change, negative = quenching | AID 1479 | TRb/SRC2 Texas Red total fluorescence interference; active = well fitted curve in either direction with a large enough effect; inconclusive = small, poorly fitted or top-dose-only effect
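Flags fluorescent or light-absorbing compounds by total fluorescence, S + 2P, at 555 nm excitation and 632 nm emission. Mixture: 20 nM Texas Red SRC2 peptide, 0.6 uM human TRb LBD, 1 uM T3, 5% DMSO; compound exposure 5 h at ambient temperature.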
Tau fluor counter = counter-screen for tau fibril formation inhibitors | tau K18 P301L Alexa594 fluorescence, heparin fibrillization | Potency, µM (top dose mostly 57.7 µM), without a hit: top-dose activity change, negative = decrease | 280,000 tested, 0.93% active | AID 1463; note: nearly all actives have a fitted effect of over 55% in size
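Human K18 P301L tau (15 uM unlabeled plus 0.24 uM Alexa 594-labeled, final) in 100 mM sodium acetate pH 7 was mixed with compound and 20 uM heparin and incubated 6 hr at 37 C.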
Tau ThT inhib = blocks human tau fibril formation measured by thioflavin T. P10636. recombinant tau K18 P301L (four-repeat tau fragment), heparin-induced fibrillization, ThT fluorescence. Potency, µM (series often up to 57.4 µM), inactives show at the highest dose activity, negative = inhibition, usual class: inhibitors. 270,000 tested, 2.1% active. AID 1460; note: nearly all actives have a fitted effect of over 55% in size
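Heparin-induced fibrillization of the P301L-mutant K18 repeat-domain fragment of human tau was followed by ThT binding in quantitative high-throughput format.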
GoLoco inh red = RGS12 GoLoco-Gai1 interaction inhibition; P63096; 230,000 tested, 0.44% active; Potency, µM (doses to about 61.6 µM), for the others: top-dose activity, negative = inhibition, hits mostly inhibitors; Gai1:RGS12 GoLoco peptide FP, rhodamine, 10 min; active = well fitted inhibition curve with a large enough effect, not every such curve was filed as active; inactive = no such curve, though single readings can be large or run the other way; note: nearly all actives have a fitted effect of over 30% in size
TRb-SRC2 inh = TRbeta-SRC2 interaction inhibition | P10828 | TRbeta-SRC2 peptide binding, fluorescence polarization; receptor liganded with 1 µM T3 | 280,000 tested, 0.065% active | Potency, µM (top dose mostly 106 µM), for the others: top-dose activity change, negative = inhibition, actives largely listed as inhibitors;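 note: plate controls were bound peptide for no effect and peptide without receptor for full effect; nearly all actives have a fitted effect of over 50% in size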
Target sequence (P10828 whole entry, looked up): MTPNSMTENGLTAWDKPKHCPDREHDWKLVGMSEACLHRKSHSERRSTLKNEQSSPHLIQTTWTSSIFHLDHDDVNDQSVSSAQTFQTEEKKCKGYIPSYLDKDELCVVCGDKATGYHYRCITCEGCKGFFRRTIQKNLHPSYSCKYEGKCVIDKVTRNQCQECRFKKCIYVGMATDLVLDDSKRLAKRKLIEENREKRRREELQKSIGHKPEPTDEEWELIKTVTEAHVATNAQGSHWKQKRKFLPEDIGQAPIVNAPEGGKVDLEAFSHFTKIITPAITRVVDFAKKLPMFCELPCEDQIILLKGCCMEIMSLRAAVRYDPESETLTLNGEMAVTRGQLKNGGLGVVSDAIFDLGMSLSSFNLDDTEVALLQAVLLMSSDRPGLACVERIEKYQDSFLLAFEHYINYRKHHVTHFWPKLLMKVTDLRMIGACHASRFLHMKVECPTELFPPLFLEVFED
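Assay buffer: 20 mM Tris-HCl, 100 mM NaCl, 10% glycerol, 1 mM EDTA, 0.01% NP-40, 1 mM DTT, 1 uM T3, 5% DMSO; TRb LBD 0.6 uM, Texas Red SRC2 20 nM; FP after 5 hr.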
Active calls of the source: *; [ ] = remark or other dose. This is a sample that favours compounds with a hit; in the whole collection about 3.2% have one here. Unless noted, calls come from the whole dose curve; as a rule, active = well fitted curve in the direction sought with a large enough effect; inconclusive = small, poorly fitted or top-dose-only effect, or another doubt; inactive = no such curve, though single readings can be large; an effect the other way counts as inactive or inconclusive. Unless noted, % is set by controls: 0 for no effect and ±100 for the full control effect; potency is the fitted concentration of half-maximal effect.

CCc1cc2c3c(c1)C1(C(=O)N3C(C)(C)C=C2C)C(C#N)=C(N)Oc2[nH]c(=O)[nH]c(=O)c21 (stereo unspecified) was read as Tau fibril FP inconclusive, TR SRC2 fluor cs -3%, Tau fluor counter inconclusive, Tau ThT inhib 14µM*, GoLoco inh red 0% and TRb-SRC2 inh 2%.
Cc1cc2nc3c(=O)[nH]c(=O)nc-3n(CC(O)C(O)C(O)COP(=O)(O)O)c2cc1C (stereo unspecified) was read as Tau fibril FP inconclusive, TR SRC2 fluor cs -6%, Tau fluor counter -6%, Tau ThT inhib inconclusive, GoLoco inh red 16µM* and TRb-SRC2 inh 4%.
O=C(Cc1ccc(Cl)cc1Cl)Nc1ccc(OC(F)F)c(Cl)c1 was read as Tau fibril FP inconclusive, TR SRC2 fluor cs -1%[53 µM], Tau fluor counter -22%, Tau ThT inhib -1%, GoLoco inh red 18% and TRb-SRC2 inh -2%[53 µM].
CCNc1ncc2nc(-c3ccc(Cl)cc3)c(=O)n(-c3ccc(OC)cc3)c2n1 was read as GoLoco inh red 2%.
`CCc1cccc(C)c1Nc1c(-c2cccc(O)c2)nc2sccn12` gave Tau fibril FP 15%, TR SRC2 fluor cs inconclusive, Tau fluor counter 18µM*[quencher], Tau ThT inhib inconclusive and TRb-SRC2 inh -12%.
`O=C(Nc1ccccc1)Nc1ncc([N+](=O)[O-])s1` gave Tau fibril FP 1%, TR SRC2 fluor cs -5%, Tau fluor counter inconclusive, Tau ThT inhib 18µM*, GoLoco inh red 4% and TRb-SRC2 inh 1%.
`CC[C@H](C)[C@H](NC(=O)[C@H](N)Cc1ccc(O)cc1)C(=O)N[C@@H](CC(N)=O)C(=O)N[C@@H](CC(C)C)C(=O)N[C@H](C(=O)N[C@@H](C(=O)N[C@@H](CCCN=C(N)N)C(=O)N[C@@H](CCC(N)=O)C(=O)N[C@@H](CCCN=C(N)N)C(=O)N[C@H](Cc1ccc(O)cc1)C(N)=O)[C@@H](C)O)[C@@H](C)CC` gave TR SRC2 fluor cs -1% and TRb-SRC2 inh -1%.
Screening CCCCn1c(NCc2ccccc2O)nc2ccccc21 returned Tau fibril FP 8%, TR SRC2 fluor cs 2%, Tau fluor counter -28%, Tau ThT inhib inconclusive, GoLoco inh red 8% and TRb-SRC2 inh -5%.
`O=C1CCCC(O)=C1N=Nc1c(Cl)cc(C(F)(F)F)cc1Cl` gave Tau fibril FP -1%, TR SRC2 fluor cs 28µM*[fluorescent], Tau fluor counter -17%, Tau ThT inhib inconclusive, GoLoco inh red 1% and TRb-SRC2 inh 1.4µM*.
For COC(=O)C1=C(C(=O)OC)[C@@H]2N(C)c3ccccc3[C@@]23C[C@@H](C(=O)OC)N(S(=O)(=O)c2c(C)noc2C)C3=N1 the results were Tau fibril FP -2%[11.6 µM], TR SRC2 fluor cs 0%[11.2 µM], Tau fluor counter -6%[11.6 µM], Tau ThT inhib 0%[11.5 µM], GoLoco inh red 2%[14.2 µM] and TRb-SRC2 inh 6%[11.2 µM].
`CCCCC/C=C\C\C=C/C=C/C=C/[C@@H](SCC(N)C(=O)NCC(=O)O)[C@@H](O)CCCC(=O)O` (stereo partly specified) gave Tau fibril FP inconclusive, TR SRC2 fluor cs 1%, Tau fluor counter -9%, Tau ThT inhib -6%, GoLoco inh red 3% and TRb-SRC2 inh -5%.
CC(C)CCOc1ccc(C2N=C(N)Nc3nc4ccccc4n32)cc1 (stereo unspecified) was read as Tau fibril FP 9%, TR SRC2 fluor cs 40µM*[quencher], Tau fluor counter -10%, Tau ThT inhib -10% and TRb-SRC2 inh -16%.
`Nc1ncc(S(=O)(=O)N2CCN(c3ccccc3)CC2)cn1` gave Tau fibril FP 1%, TR SRC2 fluor cs 0.0056µM*[quencher], Tau fluor counter 6%, Tau ThT inhib 5% and TRb-SRC2 inh -19%.
CC1CC=CC2C1C(=O)N(Cc1ccccc1)C2c1cccc([N+](=O)[O-])c1 (stereo unspecified) was read as TR SRC2 fluor cs -2% and TRb-SRC2 inh -2%.
Screening O=C(CNC(=O)c1ccccc1F)OCc1nc2ccccc2s1 returned Tau fibril FP 0%, TR SRC2 fluor cs -2%, Tau fluor counter 1%, Tau ThT inhib -10%, GoLoco inh red 12% and TRb-SRC2 inh -1%.
For CC(=O)Nc1cccc(-c2nnc(SCC(=O)c3cc([N+](=O)[O-])ccc3Br)o2)c1 the results were Tau fibril FP -19%, TR SRC2 fluor cs -13%, Tau fluor counter 14µM*[quencher], Tau ThT inhib inconclusive and TRb-SRC2 inh 11%.
`COc1ccc(Cl)cc1N=Nc1ncc[nH]1` gave Tau fibril FP -13%, TR SRC2 fluor cs -3%, Tau fluor counter -19%, Tau ThT inhib 13µM*, GoLoco inh red 8% and TRb-SRC2 inh 9%.
Screening COc1ccc(OCC(O)CN(CCO)CC(O)Cn2ccc3ccccc32)cc1 (stereo unspecified) returned Tau fibril FP 2%, TR SRC2 fluor cs 0%, Tau fluor counter -5%, Tau ThT inhib -2%, GoLoco inh red 12% and TRb-SRC2 inh -1%.
Screening O=C(c1ccccc1)c1ccc2nc(-c3ccco3)c(-c3ccco3)nc2c1 returned Tau fibril FP inconclusive, TR SRC2 fluor cs -17%, Tau fluor counter inconclusive, Tau ThT inhib 14µM*, GoLoco inh red -27% and TRb-SRC2 inh 3%.
COC(=O)c1cc2sc(C)cc2n1Cc1nc(-c2ccc(C)cc2)oc1C was read as Tau fibril FP -9%, TR SRC2 fluor cs 89µM*[quencher], Tau fluor counter inconclusive, Tau ThT inhib inconclusive and TRb-SRC2 inh -15%.
O=C(NCc1ccccc1)c1ccc2c(=O)n(CC3CCCO3)c(=S)[nH]c2c1 (stereo unspecified) was read as Tau fibril FP -4%, TR SRC2 fluor cs -4%, Tau fluor counter -21%, Tau ThT inhib -14%, GoLoco inh red 10% and TRb-SRC2 inh 4%.
`N#C/C(=N\Nc1cccc(C(F)(F)F)c1)C(=O)c1ccsc1` gave Tau fibril FP 15%, TR SRC2 fluor cs -17%, Tau fluor counter inconclusive, Tau ThT inhib 14µM*, GoLoco inh red 11% and TRb-SRC2 inh 6%.
`CCCC/C=C/[C@H](c1ccccc1)[C@H](CO)Cc1cnc2ccccc2c1` gave TR SRC2 fluor cs -3% and TRb-SRC2 inh 10%.
Screening O=S(=O)(Nc1cc(O)cc2cccnc12)c1ccc(Br)s1 returned TR SRC2 fluor cs -5% and TRb-SRC2 inh -20%.
`S=C(NNc1ccnc2cc(Cl)ccc12)Nc1ccc(Cl)cc1Cl` gave Tau fibril FP inconclusive, TR SRC2 fluor cs -4%, Tau fluor counter 4µM*[quencher], Tau ThT inhib 4µM*, GoLoco inh red 27% and TRb-SRC2 inh 3%.

Assay outcomes as filed in PubChem.
